Reference: the supplement of paper PMC7411054
Counter-ions that a name gives are not always drawn.

Experiments:
Settings in all cases: treatment time: 24 h
A549-ACTB-RAB5A [1] = assay: lowest phenotypically active concentration; higher = less potent
How it was run: (§1)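 The reporter lines, fifteen in total and built by gene editing in A549, HepG2 and WPMY1 cells, used BFP for segmentation alongside GFP and RFP/FusionRed markers. Each was treated at 0.3, 1, 3 or 9 µM for 24 h in four wells and then imaged live, with live-cell features normalised to solvent control wells. Deviation meant ≥3 of 4 wells beyond the 95th percentile of control Euclidean distances; reproducibility meant a median replicate Pearson correlation above the 95th percentile of non-replicates. Only conditions meeting both were scored as phenotypically active.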

A549-GM130-SQSTM1 [2] = assay: as above
How it was run: as §1

A549-TUBA1B-RELA [3] = assay: as above
How it was run: as §1

WPMY1-GM130-SQSTM1 [4] = assay: as above
How it was run: as §1

A549-ACTB-RAB5A [5] = assay: phenotypically active (imaging signature differs from DMSO and reproducible) at any of 0.3-9 uM (binary (1 = active, 0 = inactive)); higher = active
How it was run: as §1

A549-CANX-COX4 = assay: as above
How it was run: as §1

A549-GM130-SQSTM1 [6] = assay: as above
How it was run: as §1

A549-TP53BP1-CLTA = assay: as above
How it was run: as §1

A549-TUBA1B-RELA [7] = assay: as above
How it was run: as §1

HepG2-ACTB-RAB5A [8] = assay: as above
How it was run: as §1

HepG2-CANX-COX4 = assay: as above
How it was run: as §1

HepG2-GM130-SQSTM1 = assay: as above
How it was run: as §1

HepG2-TP53BP1-CLTA = assay: as above
How it was run: as §1

HepG2-TUBA1B-RELA = assay: as above
How it was run: as §1

WPMY1-ACTB-RAB5A = assay: as above
How it was run: as §1

WPMY1-CANX-COX4 = assay: as above
How it was run: as §1

WPMY1-GM130-SQSTM1 [9] = assay: as above
How it was run: as §1

WPMY1-TP53BP1-CLTA = assay: as above
How it was run: as §1

WPMY1-TUBA1B-RELA = assay: as above
How it was run: as §1

HepG2-ACTB-RAB5A [10] = assay: lowest phenotypically active concentration; higher = less potent
How it was run: as §1

Row | SMILES | lowest phenotypically active concentration (A549-ACTB-RAB5A [1]) [µM] | lowest phenotypically active concentration (A549-GM130-SQSTM1 [2]) [µM] | lowest phenotypically active concentration (A549-TUBA1B-RELA [3]) [µM] | lowest phenotypically active concentration (WPMY1-GM130-SQSTM1 [4]) [µM] | phenotypically active (A549-ACTB-RAB5A [5]) | phenotypically active (A549-CANX-COX4) | phenotypically active (A549-GM130-SQSTM1 [6]) | phenotypically active (A549-TP53BP1-CLTA) | phenotypically active (A549-TUBA1B-RELA [7]) | phenotypically active (HepG2-ACTB-RAB5A [8]) | phenotypically active (HepG2-CANX-COX4) | phenotypically active (HepG2-GM130-SQSTM1) | phenotypically active (HepG2-TP53BP1-CLTA) | phenotypically active (HepG2-TUBA1B-RELA) | phenotypically active (WPMY1-ACTB-RAB5A) | phenotypically active (WPMY1-CANX-COX4) | phenotypically active (WPMY1-GM130-SQSTM1 [9]) | phenotypically active (WPMY1-TP53BP1-CLTA) | phenotypically active (WPMY1-TUBA1B-RELA) | lowest phenotypically active concentration (HepG2-ACTB-RAB5A [10]) [µM]
1 | COc1ccc(-c2cnc(-c3cccc4c3-c3ccccc3C4=O)o2)cc1 | ≤ 0.3 | ≤ 0.3 | ≤ 0.3 | ≤ 0.3 | 1 (active) | 1 (active) | 1 (active) | 1 (active) | 1 (active) | 0 (inactive) | 0 (inactive) | 0 (inactive) | 0 (inactive) | 0 (inactive) | 1 (active) | 1 (active) | 1 (active) | 1 (active) | 1 (active) | 
2 | COc1c(Cl)cc2c([nH]c3cnccc32)c1NC(=O)c1cccnc1C [ML 120B dihydrochloride] | 9 | 3 | 9 |  | 1 (active) | 1 (active) | 1 (active) | 0 (inactive) | 1 (active) | 1 (active) | 1 (active) | 0 (inactive) | 1 (active) | 0 (inactive) | 0 (inactive) | 0 (inactive) | 0 (inactive) | 0 (inactive) | 0 (inactive) | 9
3 | CCCCOc1c(C(=O)c2c(F)cc(C)cc2F)cnc2[nH]ncc12 | ≤ 0.3 | 1 | ≤ 0.3 |  | 1 (active) | 1 (active) | 1 (active) | 0 (inactive) | 1 (active) | 1 (active) | 0 (inactive) | 1 (active) | 1 (active) | 1 (active) | 1 (active) | 1 (active) | 0 (inactive) | 0 (inactive) | 1 (active) | 3
4 | C=C1CC[C@@H]2[C@](C)(CO)[C@H](O)CC[C@@]2(C)[C@@H]1C/C=C1/C(=O)OC[C@H]1O [Andrographolide] | 9 | 3 | 9 | 9 | 1 (active) | 1 (active) | 1 (active) | 0 (inactive) | 1 (active) | 1 (active) | 1 (active) | 1 (active) | 1 (active) | 1 (active) | 0 (inactive) | 0 (inactive) | 1 (active) | 0 (inactive) | 1 (active) | 3
5 | CN(C)CC(=O)Nc1ccc2[nH]c(=O)c3ccccc3c2c1 [PJ 34 hydrochloride] | 9 | 9 | 9 | 9 | 1 (active) | 1 (active) | 1 (active) | 0 (inactive) | 1 (active) | 1 (active) | 1 (active) | 1 (active) | 1 (active) | 1 (active) | 1 (active) | 1 (active) | 1 (active) | 0 (inactive) | 1 (active) | 9
6 | O=c1cc(-c2ccccc2)oc2c(O)c(O)ccc12 [7,8-Dihydroxyflavone] | 9 |  | 9 | 9 | 1 (active) | 1 (active) | 0 (inactive) | 0 (inactive) | 1 (active) | 1 (active) | 1 (active) | 1 (active) | 0 (inactive) | 0 (inactive) | 1 (active) | 1 (active) | 1 (active) | 0 (inactive) | 1 (active) | 9
7 | CC(C)C(=O)SCCCCCCC(=O)Nc1nc(-c2ccccc2)cs1 | 1 |  | 9 | 1 | 1 (active) | 1 (active) | 0 (inactive) | 0 (inactive) | 1 (active) | 0 (inactive) | 1 (active) | 0 (inactive) | 0 (inactive) | 0 (inactive) | 1 (active) | 1 (active) | 1 (active) | 1 (active) | 1 (active) | 
8 | CN1CCc2cccc3c2[C@H]1Cc1ccc(O)c(O)c1-3 [r(-)-apomorphine] | 9 | 9 | 9 | ≤ 0.3 | 1 (active) | 1 (active) | 1 (active) | 1 (active) | 1 (active) | 0 (inactive) | 0 (inactive) | 0 (inactive) | 0 (inactive) | 0 (inactive) | 1 (active) | 1 (active) | 1 (active) | 0 (inactive) | 1 (active) | 
9 | N#C/C(=C/c1ccc(O)c(O)c1)C(=O)NCCCCc1ccccc1 | 9 | 9 | 9 | 9 | 1 (active) | 1 (active) | 1 (active) | 0 (inactive) | 1 (active) | 1 (active) | 1 (active) | 1 (active) | 1 (active) | 0 (inactive) | 1 (active) | 1 (active) | 1 (active) | 1 (active) | 1 (active) | 9
10 | Cc1cc(F)c(Nc2ncnc3cc(OCc4ccccc4)ccc23)cc1O | 9 | 9 | 9 |  | 1 (active) | 1 (active) | 1 (active) | 0 (inactive) | 1 (active) | 0 (inactive) | 0 (inactive) | 0 (inactive) | 0 (inactive) | 0 (inactive) | 0 (inactive) | 1 (active) | 0 (inactive) | 0 (inactive) | 1 (active) | 
11 | CCn1c(=O)n([C@H]2CCCN(c3nccc(-c4cc5ccccc5o4)n3)C2)c2ccccc21 | 3 | 3 | 9 |  | 1 (active) | 1 (active) | 1 (active) | 1 (active) | 1 (active) | 0 (inactive) | 0 (inactive) | 0 (inactive) | 0 (inactive) | 0 (inactive) | 0 (inactive) | 1 (active) | 0 (inactive) | 0 (inactive) | 0 (inactive) | 
